# Spn DPM-DC inh – inhibitors of Streptococcus pneumoniae diphosphomevalonate decarboxylase | purified DPM-DC, PK/LDH coupled NADH fluorescence | actives 0.49% (n = 65,000) | AID 556 | calls only at 10 µM;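 active = the 320 compounds with the highest percent inhibition in the single-dose primary screen, excluding strongly autofluorescent ones, cut at about 32% in these data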;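 note: kinetic rate of NADH fluorescence loss reporting ADP formed by the decarboxylase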
# PMK inhibit – inhibitors of Streptococcus pneumoniae phosphomevalonate kinase | purified PMK, PK/LDH-coupled NADH absorbance 340 nm | AID 539 | actives 0.49% (n = 65,000) | inhibition, % at 10 µM;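 active = top-ranked compounds by inhibition in the single 10 µM screen, taking a fixed number of the strongest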;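 note: 0% = full reaction with DMSO carrier and 100% = background rate without enzyme reaction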
# Abs 340nm – compound absorbs light at 340 nm. compound absorbance at 340 nm, fold over control. fold change at 10 µM. 65,000 tested, under 10 active. AID 708;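 active = at 10 µM dose, initial 340 nm absorbance at least 2 fold that of control wells; inactive = change under 2 fold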;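 note: initial absorbance extrapolated from kinetic A340 decline of NADH oxidation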
# Autofluor 339 – intrinsic fluorescence of library compounds, ex339/em460 – biochemical, MLSMR library, data from DPM-DC assay, artefact control, profiling panel | compound autofluorescence, ex339/em460 nm, NADH buffer; hits give high values; 1 = no-compound wells, NADH background | fluorescence fold increase at 10 µM | actives 5.5% (n = 65,000);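 active = at 10 µM, mean starting fluorescence two-fold or more over control wells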;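 note: signal is the first read of a kinetic run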
# NADH coupling – blocks coupling enzymes of NAD/NADH assays; coupled PK/LDH NADH assays, four targets; actives 0.02% (n = 65,000); IC50, µM (titrated, usually from 10 µM), for the others: top-dose inhibition;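 active = single-dose screening hits from any of four coupled enzyme assays that gave an IC50 when retested across doses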;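 note: the DPM-DC format reads NADH fluorescence rather than 340 nm absorbance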
# Spn MK inh – inhibitors of Streptococcus pneumoniae mevalonate kinase | inhibition, % at 10 µM | purified MK, PK/LDH-coupled NADH absorbance 340 nm | actives 0.48% (n = 65,000) | AID 555;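 active = ranked among the strongest by inhibition in the single 10 µM screen, a fixed top-ranked set picked for dose follow-up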
# Starred values were filed as active, the others as inactive; i = inactive; . = no result shown; + = active, no number. A selection: hits, their analogues and other compounds. The true share with any hit is near 6.8%.
SMILES,Spn DPM-DC inh,PMK inhibit,Abs 340nm,Autofluor 339,NADH coupling,Spn MK inh
C=CCn1c(N)c(C(=O)OCCC)c2nc3ccccc3nc21,.,18,1.1,3.6*,10%,2
COc1ccc(NC(=O)C2CC(=O)OC2(C)C)cc1 (stereo not given),.,0,1,2.2*,1%,1
N#CC1=C(N)OC2=C(C(=O)CCC2)C1c1ccsc1 (stereo not given),i,7,1,1,5%,8
Cc1ccc(C2CC(c3cccs3)n3nc(N)nc3N2)cc1 (stereo not given),.,9,1,2.3*,5%,0
COC(=O)c1c(NC(=O)c2c(C)noc2C)sc2c1CCCCCC2,.,4,1.1,3.4*,4%,4
CCOc1cc(-c2cc(-c3ccc(N)cc3)nc(N)c2C#N)ccc1O,.,5,1.1,3.6*,9%,12
CCOC(=O)CSc1nnc(-c2cccnc2)n1Cc1ccccc1,i,3,0.97,1,5%,9
Cc1cccc2cc3c(N)c(C(=O)N4CCOCC4)sc3nc12,i,9,1.1,1.1,8%,15
N#Cc1nc(-c2cccs2)oc1NCc1ccco1,.,0,1.1,2.2*,2%,4
O=C(Nc1ccccc1F)N(CCCN1CCOCC1)Cc1cc2cc3c(cc2[nH]c1=O)OCCO3,i,3,1,3.8*,10%,15
CCS(=O)(=O)N1CCN(C(C)CCc2ccccc2)CC1 (stereo not given),i,2,1.1,1.1,15%,42*
Cc1cccc2[nH]c3c(=O)n(CCN4CCNCC4)cnc3c12,i,10,1,2.5*,14%,10
O=C(CCN1C(=O)CSC1=O)Nc1ccccc1,i,0,0.98,1.1,2%,5
COc1cccc(CNC(=O)Cn2cccc2)c1,i,7,0.98,1,4%,6
COc1ccc2oc(=N)c(C(=O)Nc3ccccc3)cc2c1,i,11,0.98,1.2,7%,7
CCn1c(C(=O)Nc2ccsc2C(=O)OC)cc2sc(Cl)cc21,.,0,1.1,2.1*,13%,26
Cc1nn(-c2ccccc2)c(C)c1C(=O)OCC(=O)c1c(N)n(CC(C)C)c(=O)n(C)c1=O,i,9,0.99,1.1,2%,0
O=C(COC(=O)c1ccc2c(c1)OCO2)NCc1ccc(Cl)cc1,i,10,0.99,1,5%,6
Fc1ccccc1OCCCN1CCOCC1,i,0,1.1,1.1,17%,52*
O=c1[nH]c(NCc2ccccc2)nc2c1CCCC2,i,6,1,1,2%,13
COC(=O)CC(=O)CSc1nc2c(cc1C#N)CCCCC2,.,0,1.1,3.9*,0%,0
Cc1cc(=O)oc2cc(OCC(=O)N3c4ccccc4CC3C)ccc12 (stereo not given),i,14,1.1,1.9,7%,0
COCC(=O)Nc1c(C(=O)Nc2cccc(OC)c2)oc2ccccc12,i,8,1.1,1.3,5%,7
COc1ccc2[nH]c3c(c2c1)CCn1c-3nc2ccccc2c1=O,.,0,1.1,2.2*,5%,9
COc1ccc(-c2cc(C(F)(F)F)nc(NC3CCCC3)n2)cc1OC,i,0,1.1,1.6,2%,6
SMILES,Spn DPM-DC inh,PMK inhibit,Abs 340nm,Autofluor 339,NADH coupling,Spn MK inh
COCCCn1cnc2c(c1=O)c1nc3ccccc3nc1n2CCc1ccccc1,.,0,1.1,2.4*,2%,3
COCCN1C=C(C(=O)OC)C(c2cc3c(cc2Br)OCO3)C(C(=O)OC)=C1,i,0,1,1.5,4%,2
Cc1ccc(NC(=O)CCn2cccc2)cc1Cl,i,5,1,1,2%,0
COc1cccc(OCC(=O)Nc2c(C(=O)Nc3ccc(OC)cc3OC)oc3ccccc23)c1,.,13,1.1,5*,7%,0
Cc1c(C(=O)COC(C)(C)C)[nH]c2ccccc12,i,0,1,1,4%,6
O=C(NCc1ccco1)c1ccc2nc3sc4c(c3c(=O)n2c1)CCCC4,i,7,1.1,2,2%,0
Cc1oc2c(CN3CCCC3)c(O)ccc2c(=O)c1-c1ccccc1,.,17,1.1,3*,6%,9
COc1ccc(-c2cc(C(F)(F)F)nc(SCC(=O)N3CC(C)OC(C)C3)n2)cc1OC (stereo not given),.,8,1.2,3.5*,4%,0
CSc1ncc(Cl)c(C(=O)C(C#N)c2nc3c(C)cc(C)cc3c(=O)[nH]2)n1 (stereo not given),i,21,1.1,1.1,8%,2
O=C(Nc1cnn(Cc2ccccc2)c1)c1cc2nc(-c3ccco3)cc(C(F)(F)F)n2n1,.,5,1.1,3.3*,11%,16
O=C(NCc1ccc2c(c1)OCO2)c1cc2n(n1)C(C(F)(F)F)CC(c1ccc3c(c1)OCO3)N2 (stereo not given),i,25*,0.96,1,4%,0
Fc1ccc(-n2c(-c3ccco3)nc3nc4ccccc4nc32)cc1,.,16,1.1,5.1*,8%,0
COc1ccccc1CNc1ncnc2nc[nH]c12,+,6,1,1.2,23%,12
Cc1ccc(-c2nc(-c3cccnc3)no2)cc1,i,3,1,1.1,7%,6
CCOC(=O)c1cn(CC)c2cc(N3CCCCC3)c(F)cc2c1=O,i,16,1.1,2,13%,4
COc1ccc2[nH]c(=O)c(CN(C(=O)COc3ccccc3)C(C)C)cc2c1,i,0,1.1,2.6*,4%,1
CCc1nc(NCC2CCCO2)c(C#N)c2c1COC(C)(C)C2 (stereo not given),.,13,1,2.3*,7%,0
CCN(CC)S(=O)(=O)c1ccc2c(c1)c(=O)c(C(=O)N1CCOCC1)cn2C,i,12,1,0.99,6%,4
CCC(C)NC(=O)c1c(N)n(/N=C/c2ccccn2)c2nc3ccccc3nc12 (stereo not given),i,2,1.1,1.9,8%,0
COc1cc(OC)c(NC2=NCCCCC2)cc1Cl,i,7,1,1.1,3%,0
CC(O)COc1ccc(/C(=N/O)c2ccccc2)cc1 (stereo not given),+,0,1,1,22%,18
Cc1ccc(C2C(C#N)=C(N)Oc3nc(-c4ccccc4)[nH]c32)o1 (stereo not given),i,10,1,1.1,5%,6
Cc1ccc(OCC(=O)O)c(-n2nc3ccccc3n2)c1,i,12,1,1.2,8%,7
Cc1ccc(-c2cnc(-c3ccncc3)o2)cc1,.,11,1.1,2.2*,8%,4
COCCCn1c(C)nc2c(c1=O)c1nc3ccccc3nc1n2CCc1ccccc1,.,8,1.1,2.4*,4%,0
CCOC(=O)CN(C(=O)CSc1nnc2c(n1)[nH]c1ccc(OC)cc12)c1ccc(F)cc1,i,7,1,1.1,6%,10
Cc1cc2c(cc1C)NC(CC(=O)NCc1ccccc1)C(=O)N2 (stereo not given),.,0,1.2,2.1*,0%,0

# Bioassay records from PubChem.
